Source: PubChem
PAFAH2 FP inh: PAFAH2 enzyme inhibitors, primary screen, biochemical, fluorescence polarization, human. inhibition, % at 3.39 µM. Platelet-activating factor acetylhydrolase 2, cytoplasmic (Homo sapiens), Q99487. hit rate 0.99% among 340,000. recombinant PAFAH2, FP-rhodamine activity probe;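 active means inhibition above the mean over all tested compounds plus 3 SD, cut at about 30% in these data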;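 further: inhibitors block probe labeling of enzyme so polarization drops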
PAFAH1B3 inh: PAFAH1B3 enzyme inhibitors, primary screen, biochemical, fluorescence polarization, human. recombinant PAFAH1B3, FP-rhodamine probe. inhibition, % at 3.39 µM. hit rate 0.28% among 340,000. AID 492972, 2010;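 active means inhibition above the screen-wide average of all tested compounds plus 3 SD, cut at about 25% in these data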
Target sequence (Q15102 whole entry, looked up): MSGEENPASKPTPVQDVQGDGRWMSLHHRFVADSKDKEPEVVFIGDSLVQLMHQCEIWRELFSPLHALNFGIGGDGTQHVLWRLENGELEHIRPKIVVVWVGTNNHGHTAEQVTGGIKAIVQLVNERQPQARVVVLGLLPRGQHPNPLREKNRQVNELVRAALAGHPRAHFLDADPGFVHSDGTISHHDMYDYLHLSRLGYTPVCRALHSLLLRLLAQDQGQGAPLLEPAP
DAGLB inh: DAGLB lipase inhibitors, primary screen, biochemical, fluorescence, HTS | Diacylglycerol lipase-beta (Homo sapiens), Q8NCG7 | HEK293T DAGLB membrane lysate, EnzChek fluorogenic substrate | inhibition, % at 5.17 µM | hit rate 0.059% among 340,000; in the data active means inhibition above about 34%
PAFAH1B2 FP inh: PAFAH1B2 enzyme inhibitors, primary screen, biochemical, fluorescence polarization, human | recombinant PAFAH1B2, FP-rhodamine activity probe | hit rate 1.2% among 340,000 | inhibition, % at 3.39 µM;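 active means inhibition above the mean of all tested compounds plus 3 SD, cut at about 24% in these data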
HTRA1 inhibitor: HTRA1 serine protease inhibitors, primary screen, biochemical, fluorescence polarization, HTS. Q92743. recombinant HTRA1, FP-rhodamine activity-based probe. inhibition, % at 5.96 µM. hit rate 0.5% among 340,000. AID 504803, 2011; in the data active means inhibition above about 36%
pPAFAH FP inh: pPAFAH enzyme inhibitors, primary screen, biochemical, fluorescence polarization, human. Platelet-activating factor acetylhydrolase (Homo sapiens), Q13093. hit rate 1.5% among 330,000. inhibition, % at 3.39 µM. recombinant pPAFAH, FP-rhodamine probe fluorescence polarization;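 active means inhibition above the mean inhibition across the screen plus 3 SD, cut at about 25% in these data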;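 further: inhibitors block binding of the rhodamine activity-based probe so polarization drops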
Target sequence (Q13093 whole entry, looked up): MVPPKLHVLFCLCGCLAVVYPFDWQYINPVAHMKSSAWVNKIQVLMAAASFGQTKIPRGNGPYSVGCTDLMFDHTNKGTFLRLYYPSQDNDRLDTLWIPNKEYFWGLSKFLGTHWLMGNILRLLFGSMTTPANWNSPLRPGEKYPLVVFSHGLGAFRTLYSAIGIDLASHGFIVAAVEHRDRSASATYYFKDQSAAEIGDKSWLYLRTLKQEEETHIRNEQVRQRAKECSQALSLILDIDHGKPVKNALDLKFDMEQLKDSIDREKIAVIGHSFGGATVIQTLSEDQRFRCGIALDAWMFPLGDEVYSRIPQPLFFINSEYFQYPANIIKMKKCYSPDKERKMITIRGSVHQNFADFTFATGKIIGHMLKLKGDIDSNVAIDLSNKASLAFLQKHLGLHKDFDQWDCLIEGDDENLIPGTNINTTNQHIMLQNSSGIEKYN
Large screens that a line does not name were inactive. Only some compounds are listed: those with a hit (about 2.8% of all), similar ones and a draw of the others.

CC(NC(=O)c1cccc(S(=O)(=O)N2CCCCCC2)c1)c1ccccc1 (stereo not drawn)	PAFAH1B2 FP inh 24.6
O=C(NCC1CCCC(CNC(=O)Nc2ccc(Cl)cn2)C1)Nc1ccc(Cl)cn1 (stereo not drawn)	PAFAH1B2 FP inh 26.3
O=C(O)C(Cc1ccccc1)N1C(=O)c2ccccc2C1=O (stereo not drawn)	none
CCOC(=O)CCCCCC(=O)Nc1ccc2c(c1)C(=O)N([C@@H](C)CO)C[C@@H](C)[C@H](CN(C)C(=O)c1ccncc1)OCCCC[C@H](C)O2	none (no result: PAFAH2 FP inh, PAFAH1B3 inh, PAFAH1B2 FP inh, pPAFAH FP inh)
CCOC(=O)C1CCN(C(=O)c2cc(COc3ccc(F)cc3F)on2)CC1	none
CC(C(=O)N1CCc2ccccc21)n1cnc2c1c(=O)n(C)c(=O)n2C (stereo not drawn)	none
COc1ccc(OC)c(NC(=O)CSc2sc3c(O)cc(=O)[nH]c3c2C#N)c1	none
O=C(Cc1ccc(Cl)cc1Cl)Nc1cccc(S(=O)(=O)Nc2ccccc2F)c1	pPAFAH FP inh 27.3
CC(=C\c1ccccc1)/C=C1/SC(=S)N(C(C(=O)O)C(C)C)C1=O (stereo not drawn)	none (no result: pPAFAH FP inh)
COc1ccc(NC(=O)COC(=O)CC2CC3CCC2C3)c([N+](=O)[O-])c1 (stereo not drawn)	PAFAH2 FP inh 53.9, pPAFAH FP inh 32.6
NC(=S)NN=C(c1ccc(Br)cc1)C1CC1	none (no result: pPAFAH FP inh)
O=C(O)c1[nH]c2ccccc2c1C(c1ccccc1)c1c(C(=O)O)[nH]c2ccccc12	PAFAH1B2 FP inh 88
Cc1cccc(NC(=S)NCCSc2ccc(Cl)cc2)c1	PAFAH1B2 FP inh 27.6
Cc1ccc(NS(=O)(=O)c2cccc(C(=O)NCCCN3CCOCC3)c2)cc1	pPAFAH FP inh 34.2
CCOc1ccc(S(=O)(=O)Nc2cccc(C(=O)N(C)CC(=O)Nc3ccc(OC)cc3)c2)cc1	none (no result: pPAFAH FP inh)
O=C(CCc1c[nH]c2ccccc12)NCCc1ccccc1	none
CCC(CO)Nc1nc2ccc(Cl)cc2c2ccccc12 (stereo not drawn)	pPAFAH FP inh 27.3
C#CCN1C(=O)S/C(=C/C=C/c2ccc(N(C)C)cc2)C1=O	none
Cc1cccc(NC(=O)CN(C)S(=O)(=O)c2ccc3c(c2)n(C)c(=O)c(=O)n3C)c1C	none
COc1ccc(Nc2nc(N)c(C(=O)c3ccc(OC)cc3)s2)cc1	pPAFAH FP inh 26
CC(C)(C)N(Cc1ccccc1)C(=O)COC(=O)C1=NN(c2ccccc2)C(=O)CC1	none (no result: pPAFAH FP inh)
CCn1c(CSc2ncn[nH]2)nc2cc(C(=O)O)ccc21	none
Cc1ccc(Cc2cnc(N3C(=N)SC(C)C3=O)s2)cc1 (stereo not drawn)	PAFAH1B2 FP inh 75, pPAFAH FP inh 25
O=C(O)CN1C(=O)/C(=C\c2cccc(OCc3ccccc3F)c2)SC1=S	none
Cc1ccc(N(CC(N)=O)C2SC(=O)N(Cc3ccccc3)C2=O)cc1 (stereo not drawn)	PAFAH1B2 FP inh 25.6
COc1cc(/C=N/N(C)S(=O)(=O)c2ccc(C)cc2)cc([N+](=O)[O-])c1O	PAFAH1B2 FP inh 36
O=S(=O)(c1cccc(COc2c(Cl)cccc2Cl)c1)N1CCOCC1	none
CCNC(=S)NNC(=O)c1cc(-c2cccc(OCC)c2)nc2ccccc12	none
CCNC(=O)COC(=O)c1ccc(NS(=O)(=O)c2ccc3c(c2)OCCO3)cc1	none
CCn1cc(C(=O)Nc2ncccc2O)c(=O)c2cc(F)c(N3CCN(C(=O)c4ccco4)CC3)cc21	none
COC(=O)C1=C(C)N(C)C(=O)NC1c1cc2c(cc1[N+](=O)[O-])OCO2 (stereo not drawn)	none
COc1cc(/C=N/NS(=O)(=O)c2ccc(C(C)(C)C)cc2)cc([N+](=O)[O-])c1O	PAFAH1B2 FP inh 33
COc1cccc(CNC(=O)CN2C(=O)COc3ccc(S(=O)(=O)N4CCCC4)cc32)c1	none
CN(C)CCNC(=O)c1cccc(S(=O)(=O)Nc2ccc(F)cc2)c1	pPAFAH FP inh 25.3
Cc1ccc(NC(=O)c2cc(N3C(=O)C=CC3=O)ccc2N2CCOCC2)cc1Cl	none
N#Cc1c(Nc2ccccc2)c(C=NCCN2CCOCC2)c[nH]c1=O	pPAFAH FP inh 29
O=C(Nc1ncccc1O)c1cccc(S(=O)(=O)N2CCc3ccccc32)c1	PAFAH2 FP inh 34, PAFAH1B2 FP inh 48
Cc1csc(CNc2ncnc3ccc(-c4cccnc4)cc23)c1	none
O=C(c1ccc(CS(=O)Cc2ccc(Cl)cc2)o1)N1CCN(c2ccc(F)cc2)CC1 (stereo not drawn)	pPAFAH FP inh 29.5
O=C(CCC1CCCN(C(=O)c2cccc(F)c2)C1)N1CCN(c2ccccn2)CC1 (stereo not drawn)	pPAFAH FP inh 25
N#C/C(=C(/O)COc1ccccc1)c1nc2ccccc2s1	none
O=C(CCc1c[nH]c2ccccc12)NCCc1ccc(Cl)cc1	PAFAH1B2 FP inh 28.4
COc1ccc(CCNC2=C(Cl)C(=O)N(CCc3ccccc3)C2=O)cc1OC	none
CN(C)c1ccc(C(=O)N2CCCC(CCC(=O)N3CCN(c4ccccn4)CC3)C2)cc1 (stereo not drawn)	pPAFAH FP inh 26
COc1ccc(NC(=O)C2C3C=CC4(O3)C2C(=O)N(CCCN2CCCC(C)C2)C4C(=O)NC2CCCCC2)cc1 (stereo not drawn)	none
Cc1ccc(C)c(NC(=S)NCCSc2ccc(Cl)cc2)c1	PAFAH1B2 FP inh 37.2
CCCOc1ccc(C(=O)Nc2ccc(S(=O)(=O)Nc3onc(C)c3C)cc2)cc1	pPAFAH FP inh 30
O=C(O)c1cccc(NC2=C(N3CCOCC3)C(=O)c3ccccc3C2=O)c1	none
N#Cc1c(Nc2ccccc2)c(/C=N/NCCO)c[nH]c1=O	pPAFAH FP inh 26
CC(NC(=O)c1cc(S(=O)(=O)N2CCCC2)cn1C)c1ccccc1 (stereo not drawn)	none
CC1CCCC(NC(=O)c2ccc3c(c2)OCCO3)C1C (stereo not drawn)	none
CCOc1ccccc1C(C(=O)NC1CCCC1)N(C(=O)c1csnn1)C1CC1 (stereo not drawn)	none
COc1ccc(N(Cc2cc(=O)[nH]c3ccccc23)C(=O)CCl)cc1	none
COc1ccccc1/C=C/C=N/n1c(-c2ccco2)n[nH]c1=S	none
COc1cccc(-c2nc(SCC(=O)Nc3nc(-c4ccccc4)c(C)s3)[nH]c(=O)c2C#N)c1	none
Cc1ccc(NC(=O)COC(=O)c2ccc3c(c2)OCO3)c(C)c1	none
CCN1CCCC1CNS(=O)(=O)c1ccc(Cl)c(C(F)(F)F)c1 (stereo not drawn)	none
O=C(COC(=O)C12CC3CC(CC(Br)(C3)C1)C2)Nc1cccc(S(=O)(=O)N2CCOCC2)c1	PAFAH1B2 FP inh 31.4
O=S(=O)(Nc1ccc2c(c1)nc1n2CCN(Cc2ccccc2)C1)c1ccccc1	pPAFAH FP inh 25.5
Cc1ccc(NC(=O)C[n+]2ccn(C3=C([O-])c4ccccc4C3=O)c2)cc1	none
CCNC(=S)NNC(=O)c1cc(-c2ccc(OC)cc2)nc2ccccc12	PAFAH1B2 FP inh 27.7
